Measured values published in PubChem BioAssay AID1159580 (chemical genetic matrix, 2015).
Several values for one entry are separate records, joined by “and”; a condition that tells them apart may be missing. Equal entries are not always repeated. The whole screen tested about 5,500 compounds, of which about 2,000 (36%) were called active. Another 18% or so got no clear call; they are omitted. Cut-off read from the data, not from the text of the source: active = normalized growth mostly below about 0.91 (no sharp cut-off); inconclusive = no clear call, values can overlap the other calls; inactive = mostly above about 0.92. Some of the results follow.

Assay: chemical genetic growth profiling, strain panel (AID 1159580);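 note: tested at 20 µM; growth read once vehicle control cultures reached saturation at 30 °C; 1 = growth at the plate median or of vehicle wells; lower values mean less growth of the strain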
Conditions: S. cerevisiae deletion strains, growth OD

Measured: normalized growth

CC(=O)O[C@H]1CC[C@@]2(C)C(CC[C@]3(C)C2CC=C2C4CC(C)(C)CC[C@]4(C)CC[C@]23C)C1(C)C (stereo partly drawn)
inactive: locus YAL013W, strain DEP1, stronger effect = lower value 1.02 | locus YAL021C, strain ccr4, stronger effect = lower value 0.919 | locus YAL026C, strain drs2, stronger effect = lower value 1.01 | locus YAL030W, strain snc1, stronger effect = lower value 0.979 | locus YBL061C, strain skt5, stronger effect = lower value 0.996 | locus YBR009C, strain hhf1, stronger effect = lower value 0.973 | locus YBR021W, strain FUR4, stronger effect = lower value 1.01 | locus YBR023C, strain chs3, stronger effect = lower value 0.982 | locus YBR171W, strain sec66, stronger effect = lower value 0.99 | locus YBR229C, strain ROT2, stronger effect = lower value 1 | locus YBR231C, strain swc5, stronger effect = lower value 1.01 | locus YBR279W, strain paf1, stronger effect = lower value 0.999 | locus YCL011C, strain gbp2, stronger effect = lower value 0.962 | locus YCL016C, strain dcc1, stronger effect = lower value 0.964 | locus YCL029C, strain bik1, stronger effect = lower value 1 | locus YCL061C, strain MRC1, stronger effect = lower value 0.99 | locus YCL069W, strain vba3, stronger effect = lower value 0.978 | locus YCR088W, strain abp1, stronger effect = lower value 0.991 | locus YDL005C, strain med2, stronger effect = lower value 0.988 | locus YDL035C, strain GPR1, stronger effect = lower value 1.03 | locus YDL040C, strain nat1, stronger effect = lower value 0.989 | locus YDL074C, strain BRE1, stronger effect = lower value 1.06 | locus YDL101C, strain DUN1, stronger effect = lower value 1.02 | locus YDL185W, strain tfp1, stronger effect = lower value 1.02 | locus YDL192W, strain arf1, stronger effect = lower value 1 | locus YDR001C, strain nth1, stronger effect = lower value 0.968 | locus YDR069C, strain doa4, stronger effect = lower value 0.971 | locus YDR101C, strain arx1, stronger effect = lower value 0.997 | locus YDR137W, strain rgp1, stronger effect = lower value 0.973 | locus YDR150W, strain NUM1, stronger effect = lower value 1.01 | locus YDR159W, strain sac3, stronger effect = lower value 0.998 | locus YDR162C, strain NBP2, stronger effect = lower value 1.03 | locus YDR195W, strain ref2 0.953 | locus YDR297W, strain sur2, stronger effect = lower value 1 | locus YDR318W, strain mcm21, stronger effect = lower value 1.01 | locus YDR334W, strain swr1, stronger effect = lower value 0.98 | locus YDR335W, strain msn5, stronger effect = lower value 0.989 | locus YDR388W, stronger effect = lower value 1.02 | locus YDR392W, strain spt3, stronger effect = lower value 0.889 | locus YDR502C, strain sam2, stronger effect = lower value 1.02 | locus YEL003W, strain gim4, stronger effect = lower value 1.02 | locus YEL037C, strain rad23, stronger effect = lower value 0.978 | locus YEL061C, strain CIN8 (second series), stronger effect = lower value 0.978 | locus YER015W, strain faa2, stronger effect = lower value 0.981 | locus YER016W, strain bim1, stronger effect = lower value 0.992 | locus YER110C, stronger effect = lower value 1.01 | locus YER111C, strain swi4, stronger effect = lower value 0.99 | locus YER155C, strain BEM2 (second series), stronger effect = lower value 1.02 | locus YER155C, strain BEM2, stronger effect = lower value 1.01 | locus YER167W, strain BCK2, stronger effect = lower value 1 | locus YFR010W, strain ubp6, stronger effect = lower value 0.992 | locus YGL078C, strain dbp3, stronger effect = lower value 1.06 | locus YGL086W, strain mad1, stronger effect = lower value 1.01 | locus YGL167C, strain pmr1, stronger effect = lower value 0.975 | locus YGL173C, strain kem1, stronger effect = lower value 1 | locus YGL227W, strain vid30, stronger effect = lower value 0.987 | locus YGL240W, strain doc1, stronger effect = lower value 1.01 | locus YGL248W, strain PDE1, stronger effect = lower value 1.02 | locus YGL253W, strain hxk2, stronger effect = lower value 1.02 | locus YGR078C, strain PAC10, stronger effect = lower value 1.03 | locus YGR135W, strain pre9, stronger effect = lower value 1.04 | locus YGR252W, strain gcn5, stronger effect = lower value 1.08 | locus YHR013C, strain ard1, stronger effect = lower value 0.943 | locus YHR027C, strain rpn1, stronger effect = lower value 0.983 | locus YHR030C, strain SLT2, stronger effect = lower value 1.01 and 1.03 | locus YHR079C, strain IRE1 (second series), stronger effect = lower value 1.01 | locus YHR079C, strain IRE1, stronger effect = lower value 1.03 | locus YHR094C, strain hxt1, stronger effect = lower value 1.02 | locus YHR129C, strain ARP1, stronger effect = lower value 1.01 | locus YHR142W, strain chs7, stronger effect = lower value 0.959 | locus YHR200W, strain rpn10, stronger effect = lower value 1.02 | locus YIL066C, strain RNR3, stronger effect = lower value 1.01 | locus YIL073C, strain SPO22, stronger effect = lower value 1.04 | locus YIL125W, strain kgd1, stronger effect = lower value 1.01 | locus YIR030C, strain dcg1, stronger effect = lower value 1.04 | locus YJL092W, strain hpr5, stronger effect = lower value 0.975 | locus YJL095W, strain BCK1 (second series), stronger effect = lower value 0.986 | locus YJL095W, strain BCK1, stronger effect = lower value 1.04 and 1.02 | locus YJL115W, strain asf1, stronger effect = lower value 0.968 | locus YJL129C, strain trk1, stronger effect = lower value 0.993 | locus YJL134W, strain LCB3, stronger effect = lower value 1.01 | locus YJL154C, strain vps35, stronger effect = lower value 0.975 | locus YJL164C, strain tpk1, stronger effect = lower value 0.949 | locus YJL166W, strain qcr8, stronger effect = lower value 0.999 | locus YJL168C, strain set2, stronger effect = lower value 1.02 | locus YJL187C, strain SWE1 (second series), stronger effect = lower value 1.03 | locus YJL187C, strain SWE1, stronger effect = lower value 0.986 | locus YJR043C, strain POL32, stronger effect = lower value 1.01 | locus YJR066W, strain TOR1, stronger effect = lower value 0.976 | locus YKL009W, strain mrt4, stronger effect = lower value 1 | locus YKL068W, stronger effect = lower value 1.02 | locus YKL085W, strain MDH1 (second series), stronger effect = lower value 1.01 | locus YKL085W, strain MDH1, stronger effect = lower value 1.01 | locus YKL160W, strain elf1, stronger effect = lower value 0.963 | locus YKL190W, strain CNB1, stronger effect = lower value 1.01 | locus YKR001C, strain vps1, stronger effect = lower value 0.997 | locus YKR026C, strain gcn3, stronger effect = lower value 0.991 | locus YKR091W, strain srl3, stronger effect = lower value 0.986 | locus YLL001W, strain dnm1, stronger effect = lower value 0.978 | locus YLL026W, stronger effect = lower value 0.978 | locus YLL041C, strain sdh2, stronger effect = lower value 0.976 | locus YLR027C, strain aat2, stronger effect = lower value 0.989 | locus YLR039C, strain RIC1, stronger effect = lower value 0.999 | locus YLR058C, strain SHM2, stronger effect = lower value 1.02 | locus YLR102C, strain apc9, stronger effect = lower value 1 | locus YLR113W, strain HOG1, stronger effect = lower value 1 | locus YLR221C, strain rsa3, stronger effect = lower value 1.03 | locus YLR258W, strain gsy2, stronger effect = lower value 0.962 | locus YLR262C, strain YPT6 (second series), stronger effect = lower value 0.976 | locus YLR262C, strain YPT6, stronger effect = lower value 1.01 | locus YLR268W, strain sec22, stronger effect = lower value 1.02 | locus YLR320W, strain mms22, stronger effect = lower value 1.05 | locus YLR342W, strain FKS1, stronger effect = lower value 0.991 | locus YLR357W, strain rsc2, stronger effect = lower value 0.973 | locus YLR370C, strain arc18, stronger effect = lower value 0.967 | locus YLR371W, strain rom2, stronger effect = lower value 1.02 | locus YLR384C, strain iki3, stronger effect = lower value 1 | locus YLR418C, strain cdc73, stronger effect = lower value 1.05 | locus YML016C, strain PPZ1, stronger effect = lower value 0.996 | locus YML032C, strain rad52, stronger effect = lower value 1 | locus YML120C, strain ndi1, stronger effect = lower value 0.96 | locus YML124C, strain tub3, stronger effect = lower value 1.01 | locus YMR058W, strain fet3, stronger effect = lower value 0.996 | locus YMR078C, strain ctf18, stronger effect = lower value 1.03 | locus YMR125W, strain sto1, stronger effect = lower value 0.948 | locus YMR129W, stronger effect = lower value 0.988 | locus YMR205C, strain PFK2, stronger effect = lower value 0.959 | locus YMR223W, strain ubp8, stronger effect = lower value 1.02 | locus YMR231W, strain pep5, stronger effect = lower value 0.994 | locus YMR263W, strain SAP30, stronger effect = lower value 1.03 | locus YMR307W, strain GAS1, stronger effect = lower value 1.11 | locus YNL067W, strain RPL9B, stronger effect = lower value 1.04 | locus YNL071W, strain lat1, stronger effect = lower value 0.982 | locus YNL153C, strain GIM3, stronger effect = lower value 1.03 | locus YNL183C, strain NPR1, stronger effect = lower value 0.964 | locus YNL209W, strain ssb2, stronger effect = lower value 0.984 | locus YNL233W, strain BNI4, stronger effect = lower value 1.02 | locus YNL248C, strain rpa49, stronger effect = lower value 0.918 | locus YNL250W, strain rad50, stronger effect = lower value 1.02 | locus YNL271C, strain bni1, stronger effect = lower value 1.03 | locus YNL298W, strain CLA4, stronger effect = lower value 1.03 | locus YNL307C, strain MCK1, stronger effect = lower value 1.02 | locus YNL322C, strain KRE1 (second series), stronger effect = lower value 0.982 | locus YNR049C, strain mso1, stronger effect = lower value 0.966 | locus YNR052C, strain pop2, stronger effect = lower value 1.02 | locus YOL012C, strain htz1 1.53 | locus YOL147C, strain pex11, stronger effect = lower value 1.01 | locus YOR001W, strain rrp6, stronger effect = lower value 1.01 | locus YOR061W, strain CKA2, stronger effect = lower value 1.02 | locus YOR069W, strain VPS5, stronger effect = lower value 1.01 | locus YOR070C, strain gyp1, stronger effect = lower value 1.02 | locus YOR080W, strain dia2, stronger effect = lower value 1 | locus YOR083W, strain WHI5, stronger effect = lower value 0.957 | locus YOR106W, strain vam3, stronger effect = lower value 0.929 | locus YOR136W, strain idh2, stronger effect = lower value 1.01 | locus YOR144C, strain elg1, stronger effect = lower value 1.01 | locus YOR184W, strain ser1, stronger effect = lower value 1.01 | locus YOR231W, strain MKK1, stronger effect = lower value 1 | locus YOR265W, strain rbl2, stronger effect = lower value 0.998 | locus YOR270C, strain vph1, stronger effect = lower value 1.03 | locus YOR290C, strain snf2, stronger effect = lower value 0.906 | locus YOR316C, strain cot1, stronger effect = lower value 1.01 | locus YPL051W, strain arl3, stronger effect = lower value 1.01 | locus YPL078C, strain atp4, stronger effect = lower value 0.945 | locus YPL106C, strain sse1, stronger effect = lower value 0.94 | locus YPL240C, strain hsp82, stronger effect = lower value 0.995 | locus YPL241C, strain CIN2, stronger effect = lower value 1.01 | locus YPL256C, strain CLN2, stronger effect = lower value 1.06 | locus YPR119W, strain clb2, stronger effect = lower value 1.02 | locus YPR141C, strain kar3, stronger effect = lower value 1.02 | locus YPR163C, strain tif3, stronger effect = lower value 1.02 | locus YPR167C, strain met16, stronger effect = lower value 1.02 | strain wtn01, stronger effect = lower value 1.02
